# PMC5540273 (PLoS ONE, 2017)
# Where two headings read alike, the source gives them in different places.
# Key:
# GRK7 = conditions: concentration: 1 μM, replicates: in singlicate; n = 1
# GSK3A = conditions: concentration: 1 μM, replicates: in singlicate; n = 1
# GSK3B = conditions: n = 1
# HASPIN = system: T1, HASPIN; conditions: concentration: 1 μM, replicates: in singlicate; n = 1
# T1 construct: gene GSG2
# HCK = conditions: concentration: 1 μM, replicates: in singlicate; n = 1
# HIPK1 = conditions: concentration: 1 μM, replicates: in singlicate; n = 1
# HIPK2 = conditions: concentration: 1 μM, replicates: in singlicate; n = 1
# HIPK3 = conditions: concentration: 1 μM, replicates: in singlicate; n = 1
# HIPK4 = conditions: concentration: 1 μM, replicates: in singlicate; n = 1
# HPK1 = conditions: concentration: 1 μM, replicates: in singlicate; n = 1
# HUNK = conditions: concentration: 1 μM, replicates: in singlicate; n = 1
# ICK = conditions: concentration: 1 μM, replicates: in singlicate; n = 1
# IGF1R = conditions: concentration: 1 μM, replicates: in singlicate; n = 1
# IKK-alpha = system: T2, IKK-alpha; conditions: concentration: 1 μM, replicates: in singlicate; n = 1
# T2 construct: gene CHUK
# IKK-beta = system: T3, IKK-beta; conditions: concentration: 1 μM, replicates: in singlicate; n = 1
# T3 construct: gene IKBKB
# IKK-epsilon = system: T4, IKK-epsilon; conditions: concentration: 1 μM, replicates: in singlicate; n = 1
# T4 construct: gene IKBKE
# INSRR = conditions: concentration: 1 μM, replicates: in singlicate; n = 1
# INSR = conditions: concentration: 1 μM, replicates: in singlicate; n = 1
# IRAK1 = conditions: concentration: 1 μM, replicates: in singlicate; n = 1
# IRAK3 = conditions: concentration: 1 μM, replicates: in singlicate; n = 1
# [1] = concentration: 1 μM, replicates: in singlicate
# 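Also: KINOMEscan kinase panel screen.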
structure (smiles),measurement,setting,value
O=C1NC(=O)C(N2CCc3ccccc32)=C1c1ccccc1Cl [SB-373598],%Inh,GRK7,0%
same,%Inh,GSK3A,4%
same,%Inh,GSK3B; 1 µM,27%
same,%Inh,HASPIN,100%
same,%Inh,HCK,0%
same,%Inh,HIPK1,30%
same,%Inh,HIPK2,24%
same,%Inh,HIPK3,13%
same,%Inh,HIPK4,12%
same,%Inh,HPK1,0%
same,%Inh,HUNK,13%
same,%Inh,ICK,17%
same,%Inh,IGF1R,29%
same,%Inh,IKK-alpha,98.1%
same,%Inh,IKK-beta,20%
same,%Inh,IKK-epsilon,30%
same,%Inh,INSRR,2%
same,%Inh,INSR,23%
same,%Inh,IRAK1,0%
same,%Inh,IRAK3,9%
COc1ccccc1-c1ccc2c(NC(=O)C3CC3)n[nH]c2n1 [SB-711239],%Inh,GRK7,0%
same,%Inh,GSK3A,6%
same,%Inh,GSK3B; 1 µM,0%
same,%Inh,HASPIN,41%
same,%Inh,HCK,0%
same,%Inh,HIPK1,0%
same,%Inh,HIPK2,0%
same,%Inh,HIPK3,1%
same,%Inh,HIPK4,0%
same,%Inh,HPK1,41%
same,%Inh,HUNK,16%
same,%Inh,ICK,0%
same,%Inh,IGF1R,0%
same,%Inh,IKK-alpha,64%
same,%Inh,IKK-beta,0%
same,%Inh,IKK-epsilon,24%
same,%Inh,INSRR,1%
same,%Inh,INSR,0%
same,%Inh,IRAK1,15%
same,%Inh,IRAK3,9%
COc1ccc(C2=C(Nc3cccc(C(=O)O)c3)C(=O)NC2=O)cc1 [SB-390765],%Inh,GRK7,12%
same,%Inh,GSK3A,7%
same,%Inh,GSK3B; 1 µM,31%
same,%Inh,HASPIN,28%
same,%Inh,HCK,8%
same,%Inh,HIPK1,8%
same,%Inh,HIPK2,16%
same,%Inh,HIPK3,21%
same,%Inh,HIPK4,21%
same,%Inh,HPK1,0%
same,%Inh,HUNK,19%
same,%Inh,ICK,29%
same,%Inh,IGF1R,0%
same,%Inh,IKK-alpha,16%
same,%Inh,IKK-beta,23%
same,%Inh,IKK-epsilon,3%
same,%Inh,INSRR,4%
same,%Inh,INSR,13%
same,%Inh,IRAK1,28%
same,%Inh,IRAK3,0%
O=c1cc(N2CCOCC2)nc2n(Cc3cccc(Cl)c3Cl)ccn12 [GSK2286295],%Inh,GRK7,0%
same,%Inh,GSK3A,8%
same,%Inh,GSK3B; [1],12%
same,%Inh,HASPIN,1%
same,%Inh,HCK,0%
same,%Inh,HIPK1,13%
same,%Inh,HIPK2,0%
same,%Inh,HIPK3,14%
same,%Inh,HIPK4,28%
same,%Inh,HPK1,31%
same,%Inh,HUNK,0%
same,%Inh,ICK,3%
same,%Inh,IGF1R,12%
same,%Inh,IKK-alpha,0%
same,%Inh,IKK-beta,25%
same,%Inh,IKK-epsilon,10%
same,%Inh,INSRR,0%
same,%Inh,INSR,5%
same,%Inh,IRAK1,0%
same,%Inh,IRAK3,3%
Cc1cccc(-c2nc(-c3ccc(S(C)(=O)=O)cc3)sc2-c2ccnc(NCCc3ccccc3)c2)c1,%Inh,GRK7,7%
same,%Inh,GSK3A,0%
same,%Inh,GSK3B; [1],0%
same,%Inh,HASPIN,42%
same,%Inh,HCK,0%
same,%Inh,HIPK1,15%
same,%Inh,HIPK2,0%
same,%Inh,HIPK3,6%
same,%Inh,HIPK4,8%
same,%Inh,HPK1,11%
same,%Inh,HUNK,0%
same,%Inh,ICK,0%
same,%Inh,IGF1R,15%
same,%Inh,IKK-alpha,0%
same,%Inh,IKK-beta,8%
same,%Inh,IKK-epsilon,0%
same,%Inh,INSRR,3%
same,%Inh,INSR,7%
same,%Inh,IRAK1,17%
same,%Inh,IRAK3,0%
O=C(Nc1n[nH]c2nc(-c3nccs3)c(Br)cc12)C1CC1 [SB-742251],%Inh,GRK7,0%
same,%Inh,GSK3A,89%
same,%Inh,GSK3B; 1 µM,39%
same,%Inh,HASPIN,11%
same,%Inh,HCK,0%
same,%Inh,HIPK1,0%
same,%Inh,HIPK2,0%
same,%Inh,HIPK3,0%
same,%Inh,HIPK4,0%
same,%Inh,HPK1,48%
same,%Inh,HUNK,0%
same,%Inh,ICK,61%
same,%Inh,IGF1R,0%
same,%Inh,IKK-alpha,54%
same,%Inh,IKK-beta,49%
same,%Inh,IKK-epsilon,1%
same,%Inh,INSRR,0%
same,%Inh,INSR,2%
same,%Inh,IRAK1,64%
same,%Inh,IRAK3,4%
Cc1cc(N2Cc3ccccc3C2)nc(Nc2ccc(S(=O)(=O)N3CCOCC3)cc2)n1.Cl [GSK1669917],%Inh,GRK7,0%
same,%Inh,GSK3A,0%
same,%Inh,GSK3B; [1],0%
same,%Inh,HASPIN,0%
same,%Inh,HCK,0%
same,%Inh,HIPK1,0%
same,%Inh,HIPK2,0%
same,%Inh,HIPK3,0%
same,%Inh,HIPK4,0%
same,%Inh,HPK1,34%
same,%Inh,HUNK,0%
same,%Inh,ICK,99.9%
same,%Inh,IGF1R,2%
same,%Inh,IKK-alpha,0%
same,%Inh,IKK-beta,0%
same,%Inh,IKK-epsilon,29%
same,%Inh,INSRR,0%
same,%Inh,INSR,100%
same,%Inh,IRAK1,0%
same,%Inh,IRAK3,0%
Cc1cccc(-c2nc(Nc3ccncc3)c3ccccc3n2)n1 [GW855857],%Inh,GRK7,0%
same,%Inh,GSK3A,4%
same,%Inh,GSK3B; [1],0%
same,%Inh,HASPIN,26%
same,%Inh,HCK,11%
same,%Inh,HIPK1,41%
same,%Inh,HIPK2,0%
same,%Inh,HIPK3,0%
same,%Inh,HIPK4,19%
same,%Inh,HPK1,9%
same,%Inh,HUNK,0%
same,%Inh,ICK,0%
same,%Inh,IGF1R,0%
same,%Inh,IKK-alpha,0%
same,%Inh,IKK-beta,0%
same,%Inh,IKK-epsilon,0%
same,%Inh,INSRR,0%
same,%Inh,INSR,7%
same,%Inh,IRAK1,0%
same,%Inh,IRAK3,21%
Cc1cccc(-c2nc(Nc3ccc4[nH]ncc4c3)c3ccccc3n2)n1 [GW857175],%Inh,GRK7,4%
same,%Inh,GSK3A,14%
same,%Inh,GSK3B; [1],21%
same,%Inh,HASPIN,68%
same,%Inh,HCK,0%
same,%Inh,HIPK1,0%
same,%Inh,HIPK2,20%
same,%Inh,HIPK3,35%
same,%Inh,HIPK4,3%
same,%Inh,HPK1,54%
same,%Inh,HUNK,0%
same,%Inh,ICK,17%
same,%Inh,IGF1R,0%
same,%Inh,IKK-alpha,6%
same,%Inh,IKK-beta,17%
same,%Inh,IKK-epsilon,21%
same,%Inh,INSRR,0%
same,%Inh,INSR,9%
same,%Inh,IRAK1,9%
same,%Inh,IRAK3,3%
COc1cc2nccc(Nc3ccc(NC(=O)c4ccc(C)cc4)c(O)c3)c2cc1OC.Cl [GW440132],%Inh,GRK7,0%
same,%Inh,GSK3A,4%
same,%Inh,GSK3B; [1],0%
same,%Inh,HASPIN,0%
same,%Inh,HCK,0%
same,%Inh,HIPK1,6%
same,%Inh,HIPK2,0%
same,%Inh,HIPK3,0%
same,%Inh,HIPK4,3%
same,%Inh,HPK1,24%
same,%Inh,HUNK,28%
same,%Inh,ICK,0%
same,%Inh,IGF1R,0%
same,%Inh,IKK-alpha,0%
same,%Inh,IKK-beta,3%
same,%Inh,IKK-epsilon,0%
same,%Inh,INSRR,0%
same,%Inh,INSR,0%
same,%Inh,IRAK1,0%
same,%Inh,IRAK3,14%
